Screens from PubChem.
TRHR PAM – TRH receptor (human) allosteric enhancement | TRHR cells, fluo-8 calcium fluorescence, EC20 TRH enhancement | P34981 | actives 0.66% (n = 360,000) | AID 493056 | enhancement, % at 2 µM; in the data active = enhancement above about 30%; also: 0% is about no effect
Target sequence (P34981 whole entry, looked up): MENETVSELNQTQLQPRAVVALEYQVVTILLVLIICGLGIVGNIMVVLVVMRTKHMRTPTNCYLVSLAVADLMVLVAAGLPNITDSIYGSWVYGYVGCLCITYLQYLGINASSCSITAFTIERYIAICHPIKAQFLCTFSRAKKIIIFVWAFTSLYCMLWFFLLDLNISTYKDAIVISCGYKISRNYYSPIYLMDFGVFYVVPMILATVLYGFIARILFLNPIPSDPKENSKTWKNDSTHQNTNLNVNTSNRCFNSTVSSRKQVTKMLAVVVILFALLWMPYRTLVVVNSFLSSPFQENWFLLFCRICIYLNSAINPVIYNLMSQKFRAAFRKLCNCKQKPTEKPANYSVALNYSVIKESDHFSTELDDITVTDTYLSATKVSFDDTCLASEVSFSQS
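Enhancer read-out: after compound pinning and an initial kinetic agonist-mode read, an EC20 of TRH (10 nM final) was injected and fluo-8 calcium signal (Ex 480/Em 530) followed at 1 s/cycle for 100 cycles in TRHR-expressing cells.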
D1 PAM – human D1 dopamine receptor positive modulation; HEK293 TREx D1 cells, calcium flux, dopamine EC20 potentiation; potentiation, % at 10 µM; actives 0.036% (n = 360,000); in the data active = potentiation above about 30%; also: 0% is about no effect
D1 ag – agonists of human D1 dopamine receptor; HEK293 T-REx D1 cells, calcium flux, agonist mode; activation, % at 2 µM; actives 1% (n = 360,000); P21728; also: 0% is about no effect
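Agonism was scored from calcium flux recorded over 180 s (1 read/s) after pintool compound addition, following a 10-cycle baseline. Cells were inducible force-coupled HEK293 TREx D1, plated overnight at 30 C and loaded with no-wash calcium dye.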
TRHR agonist – agonists of human TRH receptor. TRHR cells, calcium flux fluo-8, FDSS agonist mode. activation, % at 2 µM. AID 493084. actives 0.18% (n = 360,000). P34981; also: 0% is about no effect
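Steps: seed TRHR cells overnight; add fluo-8 no-wash Ca dye, RT 30 min–1.5 h; record 10 s baseline; pin-transfer compounds; monitor fluorescence 1 cycle/s for the agonist window. Calcium increases flag candidate agonists.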
D1 antagonist – antagonists of human D1 dopamine receptor | HEK293 TREx D1 cells, calcium flux, dopamine EC80; hits give low values | activity change, negative = inhibition, % at 10 µM | actives 3.2% (n = 360,000) | AID 504652; in the data active = activity change below about -30%; also: % is scaled to controls: 0 for no effect and ±100 for the full control effect
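Kinetic fluorescence of a calcium dye serves as the read-out. D1-expressing Hek293 Trex cells, induced overnight at 30 C, are exposed to compound for 180 s before an EC80 dopamine addition, then read 180 s further.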
An asterisk follows results filed as active; x = not tested or not shown; ! = not active in a repeat. Most compounds without a hit are left out; they make up all but 4.6% or so of the library. Rule as the data show it, unless noted: active = activation above about 30%; inactive = the rest.

SMILES	TRHR PAM	D1 PAM	D1 ag	TRHR agonist	D1 antagonist
CCc1ccc(CN2CCC(n3nccc3NC(=O)C3CCCC3)CC2)cc1	7	32*	9	0	68
COC(=O)c1ccc(N2CCCCC2)c(NS(=O)(=O)c2ccc(C)cc2)c1	13	-2	1	0	14
Cc1[nH]c2c(C)cccc2c1CCNC(=O)c1cc2ccccc2oc1=O	3	-5	-1	2	3
Cc1c(Cl)cccc1NS(=O)(=O)c1ccc2[nH]cc(C(=O)NC3CCCC3)c(=O)c2c1	-4	7	1	1	-12
COc1ccc(-c2nc(CSCC(=O)NCCC(C)C)c(C)o2)cc1OC	1	-2	-1	0	7
CCN1C(C(=O)c2ccccc2)=C(OC(=O)COc2ccccc2)c2ccccc2S1(=O)=O	-4	1	0	-1	4
Cc1cc(C)c2c(CC(=O)Nc3ccc(S(=O)(=O)Nc4nc(C)cc(C)n4)cc3)coc2c1	4	1	1	0	-10
CCOCCCNC(=O)C(NC(=O)Cc1cccs1)c1ccc(C)cc1 (stereo unspecified)	-3	-3	1	-1	-44*
CCC(Sc1nc2ccccc2c2nc(CCn3c(C)nc4ccccc43)nn12)C(=O)Nc1ccc(F)cc1 (stereo unspecified)	2	-4	1	0	-42*
O=C1CC(C(=O)N2CCc3ccccc32)CN1c1ccccc1 (stereo unspecified)	-4	-2	0	0	-31*
CCCCc1cc(=O)oc2cc(OCC(=O)N(CC)CC)ccc12	0	0	2	-2	13
CSc1ccc(CCNC(=O)NCc2noc3ccccc23)cc1	-6	-2	-1	0	-1
O=C(COC(=O)c1ccc(Cl)c([N+](=O)[O-])c1)NC1CCCC1	-5	-4	1	-1	-24
CSc1nc2cc(S(=O)(=O)N3CCCCC3)ccc2s1	5	0	0	-1	-31*
Cc1ccc(C(CNS(=O)(=O)c2ccc(C)cc2)N2CCN(C)CC2)cc1 (stereo unspecified)	5	-1	9	0	-8
COc1cccc2c1cc1c(=O)n(CC(=O)NCc3ccco3)nc(C)n12	3	-2	1	0	3
NC(=O)CSc1ncc2c(n1)-c1ccccc1N(Cc1cccc(F)c1)S2(=O)=O	-1	-3	2	-1	-5
CC(Sc1nnc(N)s1)C(=O)Nc1nccs1 (stereo unspecified)	-1	-3	1	0	-11
COC(=O)C1CCN(c2nc3ccccc3nc2C(C#N)C(=O)OCC(C)C)CC1 (stereo unspecified)	-6	-10	5	4	9
CCOc1ccc(C(=O)Nc2ccc(NC(=O)c3ccccc3)cc2)cc1Br	-6	-6	-1	1	-25
COc1ccc(CNC(=O)CN2C(=O)CSc3ccc(S(=O)(=O)N4CCCC4)cc32)cc1	-2	4	1	0	-2
COc1ccccc1-c1cc(C(=O)N2CCc3ccccc3C2)c2ccccc2n1	-17	-6	4	-1	-86*
Cc1ccccc1-n1c(Cn2c(=O)sc3ccccc32)nnc1SCC(=O)N1CCOCC1	3	x	4	0	-38*
Cc1cc(CNC(=O)COc2ccccc2)c2ccccc2n1	-5	3	14	0	-35*
COC(=O)C1=C(C)N(Cc2ccccc2)C(=NCC(C)C)N[C@H]1c1ccccc1	-7	-5	40*!	0	2
SMILES	TRHR PAM	D1 PAM	D1 ag	TRHR agonist	D1 antagonist
O=C1C=C(NC2=CC3OC(c4ccccc4)OCC3OC2=O)CCC1 (stereo unspecified)	-8	-5	3	-1	-31*
COc1ccc(-c2nn(C)c3sc(C(=O)Nc4cccc(F)c4)cc23)cc1OC	-3	-6	7	-1	0
Cc1cc(C)n(S(=O)(=O)c2ccccc2[N+](=O)[O-])n1	2	2	5	0	-56*
CNc1ncc(Cc2ccccc2)s1	0	-5	3	1	-53*
O=C(Nc1nc2n(n1)C(c1ccccc1)C=C(c1ccc(Cl)cc1)N2)c1ccco1 (stereo unspecified)	-2	-1	47*	22	-1
CCCc1cc(Nc2ccccc2C)n2ncnc2n1	35*	-9	1	0	-6
Cc1nn(CCCC(=O)NCc2ccccc2)c(=O)c2cc3sccc3n12	2	1	-2	0	-32*
CCC(=O)N1CCc2cc(Br)cc(S(=O)(=O)N3CCC(C(=O)N(CC)CC)CC3)c21	-8	1	-2	-1	-3
COc1ccccc1-c1nnc(SC/C(O)=C(\C#N)c2nc3ccccc3[nH]2)n1C1CCCCC1	-16	-1	1	0	-34*
CCc1ccccc1N(C)C(=O)c1cnc(N2CCOCC2)c2ccccc12	-6	-3	0	0	-13
Cc1cccn2c(=O)cc(CSc3nnc(NC(=O)c4ccc(F)cc4)s3)nc12	-3	0	0	0	-3
c1ccc(COc2ccc(OCCCCN3CCCC3)cc2)cc1	4	-6	35*	1	-34*
O=C(CN1C(=O)c2ccc([N+](=O)[O-])cc2C1=O)NC1CCS(=O)(=O)C1 (stereo unspecified)	2	0	1	0	-2
O=C(O)c1cccc2c1C(=O)c1ccc(-c3ccc(Cl)c(C(F)(F)F)c3)cc1S2(=O)=O	4	4	28	0	-8
CS(=O)(=O)Nc1cccc(-c2cc(F)c(S(=O)(=O)N3CCN(S(=O)(=O)c4ccc5c(c4)OCCO5)CC3)cc2F)c1	2	4	2	0	-17
CCOc1ccc(NC(=O)c2ccc3nc(Cc4ccccc4)oc3c2)cc1	2	1	3	0	1
COc1ccc(N2CCN(Cc3cccn3-c3nnc(N4CCN(C5CCCCC5)CC4)s3)CC2)cc1	-18	-3	1	-1	1
CCOC(=O)[C@H]1[C@H]2COc3ccc(C)cc3[C@@H]2N2C(=O)c3cc(F)ccc3NC(=O)[C@@]12C	6	-6	-2	0	-24
COc1ccccc1CCC(=O)Nc1ccc2c(c1)CN(CCCn1cccn1)CC2	1	-6	0	0	2
N#CC(C#N)=C1C=CC=CN1/C(=C\c1ccco1)C(=O)c1ccccc1	-7	-7	0	0	-75*
CC(=O)Nc1ccc(S(=O)(=O)N2CCN=C2SCc2ccc(F)cc2)cc1	-2	-20	37*	-1	-26
CN(C)c1cc2c(cc1NC(=O)c1ccc(F)cc1)n(C)c(=O)n2C	-3	1	4	0	2
CCc1ccc(N2CC(C(=O)Nc3cccc(S(=O)(=O)N4CCCC4)c3)CC2=O)cc1 (stereo unspecified)	3	-6	2	0	-2
COc1ccc(C(C)C)cc1S(=O)(=O)NCCc1c(C)[nH]c2ccc(C)cc12	-6	-4	0	0	2
CCC(C)(C)C1CCc2c(sc(NC(=O)C3c4ccccc4Oc4ccccc43)c2C(N)=O)C1 (stereo unspecified)	43*	-5	3	-1	-1
CC1CN(C(=O)COC(=O)COc2ccc(C#N)cc2)CC(C)O1 (stereo unspecified)	-9	-3	-1	0	-47*
COC(=O)CCSc1cc([N+](=O)[O-])cc2c1c(C1OCCO1)nn2-c1ccccc1	-2	4	19	1	-36*
CC(=O)NCc1nc2cccnc2n1Cc1ccccc1	-1	2	0	0	-32*
